Test results as given in PubChem BioAssay AID1159580 (chemical genetic matrix, 2015).
In all, about 5,500 compounds went through this assay and about 2,000 (36%) were called active. About 18% were inconclusive and are not listed. No stated cut-off is given here; in the data, active means normalized growth mostly below about 0.91 (no sharp cut-off); inconclusive means no clear call, values can overlap the other calls; inactive means mostly above about 0.92. The list shows a part of the results.

Test: chemical genetic growth profiling, strain panel (AID 1159580);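 further: tested at 20 µM; growth read once vehicle control cultures reached saturation at 30 °C; 1 = growth at the plate median or of vehicle wells; lower values mean less growth of the strain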
Settings: growth OD
[1] = S. cerevisiae deletion strains, locus YDL101C, strain DUN1, active compounds read low
[2] = S. cerevisiae deletion strains, locus YHR030C, strain SLT2, active compounds read low

Measured: normalized growth

Cc1cccc(NC(=S)N/N=C\c2ccc(F)cc2)c1
active: [2] 0.821 | S. cerevisiae deletion strains, locus YJR066W, strain TOR1 (second series), active compounds read low 0.601 | S. cerevisiae deletion strains, locus YLR113W, strain HOG1, active compounds read low 0.847 | S. cerevisiae deletion strains, locus YPL256C, strain CLN2, active compounds read low 0.843
inactive: S. cerevisiae deletion strains, locus YAR019C, strain CDC15, active compounds read low 0.96 | S. cerevisiae deletion strains, locus YBL105C, strain PKC1, active compounds read low 0.966 | S. cerevisiae deletion strains, locus YBR135W, strain CKS1, active compounds read low 0.966 | S. cerevisiae deletion strains, locus YBR136W, strain MEC1, active compounds read low 0.965 | S. cerevisiae deletion strains, locus YBR160W, strain CDC28, active compounds read low 0.958 | S. cerevisiae deletion strains, locus YDL017W, strain CDC7, active compounds read low 0.958 | S. cerevisiae deletion strains, locus YDL028C, strain MPS1, active compounds read low 0.958 | [1] 0.967 | S. cerevisiae deletion strains, locus YDL108W, strain KIN28, active compounds read low 0.962 | S. cerevisiae deletion strains, locus YDL132W, strain cdc53, active compounds read low 0.934 | S. cerevisiae deletion strains, locus YDL214C, strain PRR2, active compounds read low 0.867 | S. cerevisiae deletion strains, locus YDR052C, strain DBF4, active compounds read low 0.956 | S. cerevisiae deletion strains, locus YDR054C, strain cdc34, active compounds read low 0.938 | S. cerevisiae deletion strains, locus YDR226W, strain ADK1, active compounds read low 0.952 | S. cerevisiae deletion strains, locus YDR477W, strain SNF1, active compounds read low 0.835 | S. cerevisiae deletion strains, locus YER123W, strain YCK3, active compounds read low 0.806 | S. cerevisiae deletion strains, locus YER133W, strain GLC7, active compounds read low 0.847 | S. cerevisiae deletion strains, locus YFL009W, strain cdc4, active compounds read low 0.953 | S. cerevisiae deletion strains, locus YFL029C, strain CAK1, active compounds read low 0.954 | S. cerevisiae deletion strains, locus YFR003C, strain YPI1, active compounds read low 0.972 | S. cerevisiae deletion strains, locus YFR019W, strain FAB1, active compounds read low 0.919 | S. cerevisiae deletion strains, locus YFR028C, strain CDC14, active compounds read low 0.954 | S. cerevisiae deletion strains, locus YGR040W, strain KSS1, active compounds read low 0.824 | S. cerevisiae deletion strains, locus YGR052W, strain FMP48, active compounds read low 0.871 | S. cerevisiae deletion strains, locus YGR092W, strain DBF2, active compounds read low 0.691 | S. cerevisiae deletion strains, locus YHR079C, strain IRE1, active compounds read low 0.762 | S. cerevisiae deletion strains, locus YHR082C, strain KSP1, active compounds read low 0.825 | S. cerevisiae deletion strains, locus YHR205W, strain SCH9, active compounds read low 0.874 | S. cerevisiae deletion strains, locus YIL147C, strain SLN1, active compounds read low 0.963 | S. cerevisiae deletion strains, locus YJL095W, strain BCK1, active compounds read low 0.834 | S. cerevisiae deletion strains, locus YJL128C, strain PBS2, active compounds read low 0.98 | S. cerevisiae deletion strains, locus YJL157C, strain FAR1, active compounds read low 0.876 | S. cerevisiae deletion strains, locus YJR016C, strain ILV3, active compounds read low 0.961 | S. cerevisiae deletion strains, locus YJR066W, strain TOR1, active compounds read low 0.773 | S. cerevisiae deletion strains, locus YKL048C, strain ELM1, active compounds read low 0.919 | S. cerevisiae deletion strains, locus YKL067W, strain YNK1, active compounds read low 0.9 | S. cerevisiae deletion strains, locus YKL101W, strain HSL1, active compounds read low 0.884 | S. cerevisiae deletion strains, locus YKL193C, strain SDS22, active compounds read low 0.961 | S. cerevisiae deletion strains, locus YKL203C, strain TOR2, active compounds read low 0.844 | S. cerevisiae deletion strains, locus YLR133W, strain CKI1, active compounds read low 0.847 | S. cerevisiae deletion strains, locus YLR403W, strain SFP1, active compounds read low 0.789 | S. cerevisiae deletion strains, locus YML070W, strain DAK1, active compounds read low 0.88 | S. cerevisiae deletion strains, locus YMR001C, strain CDC5, active compounds read low 0.965 | S. cerevisiae deletion strains, locus YMR205C, strain PFK2 (second series), active compounds read low 0.879 | S. cerevisiae deletion strains, locus YMR277W, strain FCP1, active compounds read low 0.958 | S. cerevisiae deletion strains, locus YNL006W, strain LST8, active compounds read low 0.967 | S. cerevisiae deletion strains, locus YNL020C, strain ARK1, active compounds read low 0.853 | S. cerevisiae deletion strains, locus YNL161W, strain CBK1, active compounds read low 0.969 | S. cerevisiae deletion strains, locus YNL183C, strain NPR1, active compounds read low 0.749 | S. cerevisiae deletion strains, locus YNL207W, strain RIO2, active compounds read low 0.946 | S. cerevisiae deletion strains, locus YNL222W, strain SSU72, active compounds read low 0.965 | S. cerevisiae deletion strains, locus YNL307C, strain MCK1 (second series), active compounds read low 0.788 | S. cerevisiae deletion strains, locus YOL078W, strain AVO1, active compounds read low 0.953 | S. cerevisiae deletion strains, locus YOL136C, strain PFK27, active compounds read low 0.844 | S. cerevisiae deletion strains, locus YOR061W, strain CKA2, active compounds read low 0.839 | S. cerevisiae deletion strains, locus YOR119C, strain RIO1, active compounds read low 0.915 | S. cerevisiae deletion strains, locus YOR231W, strain MKK1, active compounds read low 0.843 | S. cerevisiae deletion strains, locus YOR329C, strain SCD5, active compounds read low 0.959 | S. cerevisiae deletion strains, locus YPL031C, strain PHO85, active compounds read low 0.794 | S. cerevisiae deletion strains, locus YPL153C, strain RAD53, active compounds read low 0.773 | S. cerevisiae deletion strains, locus YPL204W, strain HRR25, active compounds read low 0.795 | S. cerevisiae deletion strains, locus YPL209C, strain IPL1, active compounds read low 0.964 | S. cerevisiae deletion strains, locus YPR025C, strain CCL1, active compounds read low 0.961 | S. cerevisiae deletion strains, locus YPR106W, strain ISR1, active compounds read low 0.968 | S. cerevisiae deletion strains, locus YPR111W, strain DBF20, active compounds read low 0.965 | S. cerevisiae deletion strains, strain NNK1, active compounds read low 0.967 | S. cerevisiae deletion strains, strain TSCII, active compounds read low 0.961

CCCOc1ccccc1/C=N\NC(=S)Nc1cccc(F)c1
inactive: S. cerevisiae deletion strains, locus YAL013W, strain DEP1, active compounds read low 0.999 | S. cerevisiae deletion strains, locus YBR229C, strain ROT2, active compounds read low 1.02 | S. cerevisiae deletion strains, locus YCL061C, strain MRC1, active compounds read low 1.01 | [1] 1.04 | S. cerevisiae deletion strains, locus YDR150W, strain NUM1, active compounds read low 1 | S. cerevisiae deletion strains, locus YEL061C, strain CIN8, active compounds read low 1 | S. cerevisiae deletion strains, locus YGR078C, strain PAC10, active compounds read low 1 | S. cerevisiae deletion strains, locus YGR229C, strain SMI1, active compounds read low 1.01 | [2] 0.921 | S. cerevisiae deletion strains, locus YHR087W, strain rtc3, active compounds read low 1.03 | S. cerevisiae deletion strains, locus YJL187C, strain SWE1, active compounds read low 1 | S. cerevisiae deletion strains, locus YJR043C, strain POL32, active compounds read low 1.01 | S. cerevisiae deletion strains, locus YJR075W, strain HOC1, active compounds read low 1.08 | S. cerevisiae deletion strains, locus YLR039C, strain RIC1, active compounds read low 1.02 | S. cerevisiae deletion strains, locus YLR058C, strain SHM2 (second series), active compounds read low 1 | S. cerevisiae deletion strains, locus YLR085C, strain ARP6, active compounds read low 0.882 | S. cerevisiae deletion strains, locus YLR262C, strain YPT6, active compounds read low 1.02 | S. cerevisiae deletion strains, locus YML094W, strain GIM5, active compounds read low 1.01 | S. cerevisiae deletion strains, locus YMR219W, strain ESC1, active compounds read low 1.01 | S. cerevisiae deletion strains, locus YMR263W, strain SAP30, active compounds read low 0.966 | S. cerevisiae deletion strains, locus YMR307W, strain GAS1, active compounds read low 0.93 | S. cerevisiae deletion strains, locus YNL153C, strain GIM3, active compounds read low 1 | S. cerevisiae deletion strains, locus YNL298W, strain CLA4 (second series), active compounds read low 0.983 | S. cerevisiae deletion strains, locus YNL322C, strain KRE1, active compounds read low 1.03 | S. cerevisiae deletion strains, locus YNR030W, strain Alg12, active compounds read low 0.988 | S. cerevisiae deletion strains, locus YPL055C, strain LGE1, active compounds read low 0.945 | S. cerevisiae deletion strains, locus YPL241C, strain CIN2, active compounds read low 0.996 | S. cerevisiae deletion strains, locus YPR135W, strain CTF4, active compounds read low 0.987 | S. cerevisiae strains, strain wild type, active compounds read low 1
